The assay relates to Pseudomonas aeruginosa PA14 wild type. Put plainly: respiration area under curve with compound as sole nitrogen source, 24 h (OmniLog AUC (arbitrary units)); higher = more respiration / better utilisation as nitrogen source, active = 2000 or more. On the procedure:
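Biolog Phenotype MicroArray plates PM6-PM8: each di/tripeptide is the sole nitrogen source (IF-0 medium with succinate/ferric citrate and dye mix A). Tetrazolium reduction was read in the OmniLog every 15 min for 24 h at 37°C and summarised as area under the respiration curve (arbitrary units). The paper counts values below 2000 as no respiration and above 8000 as solid respiration. Replicate datasets are averaged.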
`N[C@@H](CCC(=O)O)C(=O)N[C@@H](Cc1ccc(O)cc1)C(=O)O` (plate: PM6): the “respiration area under curve” value was 1140 (inactive).
The value for `O=C(O)[C@@H]1CCCN1C(=O)[C@@H]1CCCN1` (plate: PM7) was 10500 (active); that for `CSCC[C@H](N)C(=O)N[C@H](C(=O)O)C(C)C` (plate: PM7) was 4480 (active); that for `CC(NC(=O)C(N)CC(=O)O)C(=O)O` (stereo not given) (plate: PM8) was 8830 (active).
Under `N[C@@H](CCC(=O)O)C(=O)N[C@@H](Cc1c[nH]c2ccccc12)C(=O)O` (plate: PM6) stands 2740 (active).
Consider `C[C@H](NC(=O)CNC(=O)CN)C(=O)O` (plate: PM8), for which the “respiration area under curve” value was 11300 (active).
Under `CSCCC(NC(=O)C(N)C(C)C)C(=O)O` (stereo not given) (plate: PM8) stands 4440 (active); under `C[C@H](N)C(=O)N[C@H](C(=O)O)[C@@H](C)O` (plate: PM6), 6750 (active).
On to `O=C(O)[C@H](Cc1c[nH]c2ccccc12)NC(=O)[C@@H]1CCCN1` (plate: PM8), for which the “respiration area under curve” value was 1260 (inactive).
Under `NC(CO)C(=O)NC(CCC(=O)O)C(=O)O` (stereo not given) (plate: PM8) stands 5470 (active).
`N[C@@H](Cc1ccc(O)cc1)C(=O)NCC(=O)O` (plate: PM7): the “respiration area under curve” value was 9630 (active).
Under `CSCC[C@H](N)C(=O)N[C@@H](Cc1ccccc1)C(=O)O` (plate: PM7) stands 1400 (inactive).
The value for `CC(C)[C@@H](NC(=O)CN)C(=O)O` (plate: PM8) was 0 (inactive); that for `N[C@@H](Cc1ccccc1)C(=O)N[C@@H](CO)C(=O)O` (plate: PM7) was 7630 (active).
Under `CC(C)[C@H](NC(=O)[C@@H](N)CO)C(=O)O` (plate: PM7) stands 8700 (active); under `CC(C)C[C@H](N)C(=O)N1CCC[C@H]1C(=O)O` (plate: PM8), 9370 (active).
On to `CSCC[C@H](NC(=O)[C@@H](N)[C@@H](C)O)C(=O)O` (plate: PM7), for which the “respiration area under curve” value is 4960 (active).
The value for `CC(C)C[C@H](NC(=O)[C@@H](C)N)C(=O)O` (plate: PM8) was 626 (inactive); that for `CC(C)C[C@H](NC(=O)[C@@H](N)Cc1c[nH]c2ccccc12)C(=O)O` (plate: PM7) was 3760 (active); that for `CSCC[C@H](N)C(=O)N1CCC[C@H]1C(=O)O` (plate: PM7) was 8120 (active).
`CC(C)C[C@H](N)C(=O)N[C@@H](CCCN=C(N)N)C(=O)O` (plate: PM6): the “respiration area under curve” value is 10200 (active).
Under `CCC(C)C(N)C(=O)NC(CC(N)=O)C(=O)O` (stereo not given) (plate: PM8) stands 9360 (active); under `CC[C@H](C)[C@H](NC(=O)CN)C(=O)O` (plate: PM8), 7100 (active); under `CC(C)C[C@H](N)C(=O)N[C@H](C(=O)O)C(C)C` (plate: PM7), 9910 (active).
The value for `CC(C)[C@H](N)C(=O)N[C@@H](Cc1ccc(O)cc1)C(=O)N[C@H](C(=O)O)C(C)C` (plate: PM8) was 8370 (active); that for `C[C@@H](O)[C@H](N)C(=O)N1CCC[C@H]1C(=O)O` (plate: PM7) was 13000 (active); that for `CC(C)C[C@H](NC(=O)[C@@H](N)CC(=O)O)C(=O)O` (plate: PM6) was 2690 (active).
The value for `CC[C@H](C)[C@H](NC(=O)[C@H](C)N)C(=O)O` (plate: PM8) was 9130 (active).
On to `C[C@@H](O)[C@H](N)C(=O)N[C@@H](CCC(N)=O)C(=O)O` (plate: PM8), for which the “respiration area under curve” value is 12100 (active).
The value for `CC[C@H](C)[C@H](N)C(=O)N1CCC[C@H]1C(=O)O` (plate: PM6) was 7460 (active).
The value for `N[C@@H](Cc1ccc(O)cc1)C(=O)N[C@@H](CCC(=O)O)C(=O)O` (plate: PM7) was 4890 (active); that for `C[C@H](NC(=O)[C@@H](N)Cc1ccc(O)cc1)C(=O)O` (plate: PM7) was 11200 (active); that for `C[C@H](N)C(=O)NCC(=O)O` (plate: PM6) was 8070 (active).
Under `CSCCC(N)C(=O)NC(CCSC)C(=O)O` (stereo not given) (plate: PM7) stands 0 (inactive); under `N[C@@H](CO)C(=O)N[C@@H](Cc1ccc(O)cc1)C(=O)O` (plate: PM7), 6130 (active); under `NC(=O)C[C@H](NC(=O)[C@@H]1CCCN1)C(=O)O` (plate: PM8), 12900 (active).
In the case of `CSCCC(NC(=O)C(N)CC(C)C)C(=O)O` (stereo not given) (plate: PM6), the “respiration area under curve” value was 3040 (active).
Under `C[C@H](NC(=O)[C@@H](N)CCC(=O)O)C(=O)O` (plate: PM8) stands 9190 (active).
Under `CC[C@H](C)[C@H](N)C(=O)N[C@@H](CCCN=C(N)N)C(=O)O` (plate: PM6) stands 9480 (active).
Under `CC(C)C[C@H](N)C(=O)N[C@H](CC(C)C)C(=O)O` (plate: PM8) stands 0 (inactive).

For the origin of these results see the supplement of paper PMC4206461.
